Test results reported in ChEMBL document CHEMBL4513216, “Probing the Open Global Health Chemical Diversity Library for Multistage-Active Starting Points for Next-Generation Antimalarials” (ACS Infect Dis, 2020).
Screen size: about 69,000 compounds; about 8,600 (12%) showed an effect of 50% or more. The sample holds strong results, similar compounds and a random draw of the others, so the mix is not that of the screen.

test system: Plasmodium berghei; test: Screen against P. berghei liver stage (PbLuc), transformed with Luciferase, at 10uM; format: functional, HepG2; details: tested at 10 uM

Q: For COc1cc(N2CCCC(c3nccn3CCN(C)C)C2)nc(N)n1 (configuration not stated), which INHIBITION is on record?
A: The INHIBITION was -40.3%.

Q: For O=c1[nH]c(-c2ccccn2)nc2c1CCN(S(=O)(=O)N1CCCC1)C2, which INHIBITION is on record?
A: Its INHIBITION is 7.92%.

Q: For CCCc1n[nH]c(C2CN(C(=O)c3ccc(C)[nH]c3=O)CCO2)n1 (configuration not stated), which INHIBITION is on record?
A: Its INHIBITION is 40.2%.

Q: For CC(C)Nc1cc(N2CCN(Cc3ccccc3)C(CCO)C2)ncn1 (configuration not stated), which INHIBITION is on record?
A: The INHIBITION was 9.06%.

Q: How did the INHIBITION turn out when CC(C)c1cc(=O)[nH]c(C(C)(C)N)n1 was run?
A: The INHIBITION was -39.2%.

Q: Which INHIBITION does the source give for Cc1nc(C2CCCN2CCC(=O)N2CCc3ccccc32)no1 (configuration not stated) here?
A: The INHIBITION was 5.03%.

Q: How did the INHIBITION turn out when CC(C)CNC(=O)c1nc(COc2ccc3c(c2)OCO3)no1 was run?
A: Its INHIBITION is 57.7%.

Q: For O=C(CCc1cc(Cl)no1)N1CCC(c2cc3ncccc3cn2)CC1, which INHIBITION is on record?
A: Its INHIBITION is 23.2%.

Q: With CCN(CC1CCOC1)C(=O)c1cc(F)ccc1N1CCN(C)CC1 (configuration not stated) as the compound, how does the INHIBITION read?
A: Its INHIBITION is 7.27%.

Q: With COc1ccc(C(=O)N2C[C@@H](O)[C@H](NCc3ncccc3C)C2)cc1 as the compound, how does the INHIBITION read?
A: The INHIBITION was 31.45%.

Q: How did the INHIBITION turn out when CCOc1ccc(Cl)c(C(=O)N2CCN(CC(C)(C)O)CC2)n1 was run?
A: Its INHIBITION is 4.52%.

Q: For CC1CN(CC(=O)NCCc2ccncc2)Cc2ccccc2O1 (configuration not stated), which INHIBITION is on record?
A: The INHIBITION was 60.9%.

Q: How did the INHIBITION turn out when c1ccc(-c2nc(CN3CCOC(Cn4cccn4)C3)cs2)cc1 (configuration not stated) was run?
A: Its INHIBITION is -6.04%.

Q: With O=C(N[C@@H]1CN(Cc2cccc(F)c2)C[C@H]1O)c1cscn1 as the compound, how does the INHIBITION read?
A: The INHIBITION was 47.1%.

Q: For CC(C)n1cnnc1CNC(=O)c1cnn(Cc2ccccc2)c1, which INHIBITION is on record?
A: Its INHIBITION is -24.4%.

Q: Which INHIBITION does the source give for Cc1cc(CN2CCC3(CC2)C(=O)NCCN3CC2CC2)oc1C here?
A: Its INHIBITION is 42.7%.

Q: For O=C(c1cnc(-c2cccnc2)nc1)N1CCC(c2ccncc2)CC1, which INHIBITION is on record?
A: Its INHIBITION is 21.8%.

Q: How did the INHIBITION turn out when CN(Cc1cccc(F)c1)C(=O)CN1CCCC1CCc1ccccc1 (configuration not stated) was run?
A: Its INHIBITION is 5.14%.

Q: How did the INHIBITION turn out when Cc1csc(CN2CC[C@H]3C[C@@H](c4nc(C)no4)O[C@@H]3C2)n1 was run?
A: The INHIBITION was -11.6%.

Q: With CCOCCCNCc1cc(O)c2cc(C)ccc2n1 as the compound, how does the INHIBITION read?
A: The INHIBITION was 0.672%.

Q: How did the INHIBITION turn out when Cn1cc(CN2CCOC3(CCCN(C(=O)c4ccco4)C3)C2)cn1 (configuration not stated) was run?
A: The INHIBITION was 8.47%.

Q: Which INHIBITION does the source give for CCCn1nccc1NC(=O)CN1CCc2c(nc(C3CC3)n2C)C1 here?
A: The INHIBITION was 5.7%.

Q: With C[C@@H]1CC[C@@H](C)N1C(=O)c1cc(COc2ccccc2)[nH]n1 as the compound, how does the INHIBITION read?
A: Its INHIBITION is 36.7%.

Q: Cc1noc(Cl)c1CCC(=O)N1CCC(Nc2cccnn2)CC1 was tested. Which INHIBITION did it give?
A: The INHIBITION was -5.07%.

Q: Cc1cncc(NC(=O)c2ccc(CN3CCC(CO)CC3)cc2)c1 was tested. Which INHIBITION did it give?
A: Its INHIBITION is -12.4%.

Q: COc1c(C)cnc(CN2CCCC(c3noc(C4CC4)n3)C2)c1C (configuration not stated) was tested. Which INHIBITION did it give?
A: The INHIBITION was 17.1%.

Q: CC(=O)NCC(=O)N1Cc2nccn2CC(CN(C)C(C)C)C1 (configuration not stated) was tested. Which INHIBITION did it give?
A: Its INHIBITION is 5.44%.

Q: Which INHIBITION does the source give for Cc1nnc2ccc(OCCNS(C)(=O)=O)nn12 here?
A: The INHIBITION was 5.91%.

Q: How did the INHIBITION turn out when Cc1nnsc1-c1nnc2sc(C(C)C)nn12 was run?
A: Its INHIBITION is 12.5%.

Q: Which INHIBITION does the source give for CC(=O)c1cc(Br)cc(F)c1OCC(=O)NC1CC1 here?
A: Its INHIBITION is -3.72%.

Q: For CC(=O)Nc1ncc(S(=O)(=O)N2CCCC(C)C2)s1 (configuration not stated), which INHIBITION is on record?
A: Its INHIBITION is 40.2%.

Q: Cc1nc(C2CCCN2CCCS(=O)(=O)N(C)C)no1 (configuration not stated) was tested. Which INHIBITION did it give?
A: The INHIBITION was 54.3%.

Q: Cc1nn2c(NC(=O)CSc3nccn3C)csc2nc1=O was tested. Which INHIBITION did it give?
A: The INHIBITION was 50.8%.

Q: Which INHIBITION does the source give for c1ccc(Cc2nc(CNC3CCC4(CCNCC4)CC3)no2)cc1 here?
A: The INHIBITION was 53.7%.

Q: How did the INHIBITION turn out when CC[C@@H](C)[C@H](NC(=O)NC1CCS(=O)(=O)C1)C(=O)NCc1ccncc1 (some centres not stated) was run?
A: Its INHIBITION is -41.2%.

Q: CN(C)C(=O)c1ccc(CNc2c(Cl)cccc2C#N)cc1 was tested. Which INHIBITION did it give?
A: Its INHIBITION is 45.2%.

Q: CS(=O)(=O)N1C[C@@H]2C[C@H](C(=O)N3CCOCC3)[C@H](C1)O2 was tested. Which INHIBITION did it give?
A: Its INHIBITION is 0.112%.

Q: Which INHIBITION does the source give for CNC(=O)[C@H]1C[C@H]2OCC[C@H]2N(CCOc2ccc(Cl)cc2)C1 here?
A: The INHIBITION was -52.3%.

Q: Which INHIBITION does the source give for CN(Cc1ccccn1)C1CCCN(c2cccnn2)C1 (configuration not stated) here?
A: Its INHIBITION is 7.12%.

Q: Which INHIBITION does the source give for O=C(NCc1nncn1-c1ccccc1)C1CC1 here?
A: The INHIBITION was -21.8%.

Q: Which INHIBITION does the source give for O=C1[C@H]2CN(Cc3ccc(F)cc3)C[C@H]2CN1CCN1CCCC1 here?
A: The INHIBITION was 3.81%.

Q: Which INHIBITION does the source give for CCCn1ncc2c(C(=O)Nc3cnn(CC)c3C)cc(C3CC3)nc21 here?
A: The INHIBITION was -9.98%.

Q: For COc1ccc(CN2CCC(O)CC2)c(OC)c1, which INHIBITION is on record?
A: Its INHIBITION is 1.81%.

Q: For Cc1nn(C)c(C)c1CCC(=O)N(C)Cc1ccc(C#N)cc1, which INHIBITION is on record?
A: Its INHIBITION is -12.5%.

Q: Which INHIBITION does the source give for O=C(COCc1ccco1)Nc1cc(C(F)(F)F)c[nH]c1=O here?
A: Its INHIBITION is 19.6%.

Q: How did the INHIBITION turn out when CCc1nnc2n1CCN(C(=O)c1cn(-c3ccccc3)nn1)C2 was run?
A: The INHIBITION was -1.15%.

Q: Which INHIBITION does the source give for COc1cccc(NC(=O)N2CCC(O)(C(F)(F)F)C2)c1 (configuration not stated) here?
A: The INHIBITION was 79.1%.

Q: For COCCCN1C(=O)c2ccc(C(=O)NCCc3c[nH]cn3)cc2C1=O, which INHIBITION is on record?
A: The INHIBITION was 34.3%.

Q: With c1cnnc(N2CCCC2CNCCc2cccs2)c1 (configuration not stated) as the compound, how does the INHIBITION read?
A: The INHIBITION was 91%.

Q: COCC1CN(C(=O)CS(C)(=O)=O)Cc2ncn(CC3CC3)c21 (configuration not stated) was tested. Which INHIBITION did it give?
A: The INHIBITION was 50%.

Q: For Cc1occc1C(=O)N1CCC2(CC1)CC(OCc1ccccn1)CO2 (configuration not stated), which INHIBITION is on record?
A: The INHIBITION was 31.1%.

Q: How did the INHIBITION turn out when O=C1CCCN1CCCC(=O)N1CCCCC1c1ccc(F)cc1 (configuration not stated) was run?
A: The INHIBITION was 74.9%.
